Data from PubChem BioAssay (Tox21).
Where “and” joins values, the source holds several entries; their conditions need not be identical. Equal values may be shown once. Results filed as inconclusive are left out. Where a call stands in place of a potency, no number is given. Some structures have more than one record in an assay (separate samples or runs), and their calls can disagree. Calls of active or inactive are those of the source. Calls follow the shape of the dose curve; as a rule, active = well fitted curve in the direction sought with a large enough effect in the repeat runs; inconclusive = weak or mixed curves; inactive = no such curve, though single readings can be large; an effect the other way counts as inactive or inconclusive.

Tests used:
[1] = molecular target: Cytochrome P450 2D6 (Homo sapiens) (UniProt P10635); assay: Cytochrome P450 Family 2 Subfamily D Member 6 (CYP2D6) small molecule antagonists: luciferase reporter qHTS assay (AID 1671196); conditions: P450-Glo CYP2D6 enzyme assay, luciferin luminescence, 1 h; series mostly up to 115 µM; also: nearly all actives have a fitted effect of over 50% in size
Summary of the method: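 Luminogenic proluciferin substrate, CYP2D6 enzyme; 10 min RT preincubation with compound, NADPH regeneration system added, 1 h RT. Stop/detection reagent, 20 min RT, luminescence read (RLU). Signal proportional to CYP activity.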

[2] = molecular target: Cytochrome P450 2C19 (Homo sapiens) (UniProt P33261); assay: Cytochrome P450 Family 2 Subfamily C Member 19 (CYP2C19) small molecule antagonists: luciferase reporter qHTS assay (AID 1671197); conditions: P450-Glo CYP2C19 enzyme, luciferin luminescence, 1 h; series mostly up to 115 µM; also: nearly all actives have a fitted effect of over 65% in size
Summary of the method: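 P450-Glo CYP2C19 system: enzyme-substrate mix with compound 10 min at room temperature, then NADPH regeneration solution, 1 h at 37C. Proluciferin-to-luciferin conversion detected by luminescence after 20 min with detection reagent; ketoconazole as positive control.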

[3] = molecular target: Cytochrome P450 1A2 (Homo sapiens) (UniProt P05177); assay: Cytochrome P450 Family 1 Subfamily A Member 2 (CYP1A2) small molecule antagonists: luciferase reporter qHTS assay (AID 1671199); conditions: P450-Glo CYP1A2 enzyme, luciferin luminescence, 1 h; series mostly up to 115 µM; also: nearly all actives have a fitted effect of over 50% in size
Summary of the method: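 Luminescence readout (relative luminescence units) after luciferin detection reagent, 20 min RT. Preceded by 1 h room-temperature CYP1A2 reaction with NADPH regeneration solution following 10 min compound preincubation with enzyme and proluciferin substrate. Furafylline positive control.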

[4] = molecular target: Voltage-gated inwardly rectifying potassium channel KCNH2 (Homo sapiens) (UniProt Q12809); assay: Human Ether-a-go-go-Related Gene (hERG) channel small molecule antagonists: fluorescence cell-based qHTS assay (AID 1671200); conditions: hERG-U2OS cells, FluxOR thallium flux fluorescence; series mostly up to 76.8 µM; also: nearly all actives have a fitted effect of over 50% in size;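 as to activity change, negative = inhibition: hERG-expressing U2OS cells given a thallium stimulus after FluxOR II dye loading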
Summary of the method: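 Cell line hERG-U2OS; dye FluxOR II, 1 h RT dark; Tl+ stimulus; ex 480/em 540 nm, read each second for 2 min.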

[5] = molecular target: Cytochrome P450 3A4 (Homo sapiens) (UniProt P08684); assay: Cytochrome P450 Family 3 Subfamily A Member 4 (CYP3A4) small molecule antagonists: luciferase reporter qHTS assay (AID 1671201); conditions: P450-Glo CYP3A4 enzyme, luciferin luminescence, 1 h; series mostly up to 115 µM; also: nearly all actives have a fitted effect of over 50% in size
Summary of the method: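 Room-temperature assay throughout: 10 min compound–enzyme/substrate preincubation, 1 h reaction after NADPH regeneration solution, 20 min detection. Luciferin formed from proluciferin substrate is quantified by luminescence.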

[6] = molecular target: Cytochrome P450 2C9 (Homo sapiens) (UniProt P11712); assay: Cytochrome P450 Family 2 Subfamily C Member 9 (CYP2C9) small molecule antagonists: luciferase reporter qHTS assay (AID 1671198); conditions: P450-Glo CYP2C9 enzyme assay, luciferin luminescence; series mostly up to 115 µM; also: nearly all actives have a fitted effect of over 50% in size
Summary of the method: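 P450-Glo proluciferin substrate with CYP2C9 enzyme; 10 min RT preincubation, then NADPH regeneration 1 h at 37C; luciferin detection reagent 20 min RT, luminescence in relative luminescence units.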
Potency is read from the fitted curve at half-maximal effect.

Cytochrome P450 2D6 (Homo sapiens), sequence (P10635 whole entry, looked up): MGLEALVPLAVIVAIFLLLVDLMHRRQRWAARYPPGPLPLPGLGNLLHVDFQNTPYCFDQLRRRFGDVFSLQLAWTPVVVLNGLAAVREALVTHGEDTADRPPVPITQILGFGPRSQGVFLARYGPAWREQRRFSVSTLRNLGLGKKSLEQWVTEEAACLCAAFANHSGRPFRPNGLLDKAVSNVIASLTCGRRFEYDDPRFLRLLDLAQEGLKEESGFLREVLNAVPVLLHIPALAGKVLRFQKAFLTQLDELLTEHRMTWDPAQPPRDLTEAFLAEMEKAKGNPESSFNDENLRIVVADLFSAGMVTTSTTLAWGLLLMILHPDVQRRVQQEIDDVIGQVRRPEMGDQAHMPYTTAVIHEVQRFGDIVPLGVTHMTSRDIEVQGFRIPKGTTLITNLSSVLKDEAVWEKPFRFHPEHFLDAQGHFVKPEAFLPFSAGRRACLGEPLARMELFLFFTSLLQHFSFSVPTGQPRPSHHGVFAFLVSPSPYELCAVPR
Cytochrome P450 3A4 (Homo sapiens), sequence (P08684 whole entry, looked up): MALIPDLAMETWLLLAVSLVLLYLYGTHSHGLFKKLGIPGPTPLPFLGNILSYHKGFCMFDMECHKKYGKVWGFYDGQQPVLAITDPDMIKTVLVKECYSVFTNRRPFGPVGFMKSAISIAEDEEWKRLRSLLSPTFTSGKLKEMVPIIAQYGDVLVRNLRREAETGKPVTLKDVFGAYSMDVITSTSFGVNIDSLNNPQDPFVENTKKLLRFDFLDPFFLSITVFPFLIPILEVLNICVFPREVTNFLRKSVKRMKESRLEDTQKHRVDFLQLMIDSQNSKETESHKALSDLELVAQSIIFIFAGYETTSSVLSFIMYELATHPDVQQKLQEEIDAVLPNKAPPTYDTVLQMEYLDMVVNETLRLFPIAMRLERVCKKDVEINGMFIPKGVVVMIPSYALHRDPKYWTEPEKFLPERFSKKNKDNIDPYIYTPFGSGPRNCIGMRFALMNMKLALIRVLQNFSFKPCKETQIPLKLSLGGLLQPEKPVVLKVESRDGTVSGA
Voltage-gated inwardly rectifying potassium channel KCNH2 (Homo sapiens), sequence (Q12809 whole entry, looked up): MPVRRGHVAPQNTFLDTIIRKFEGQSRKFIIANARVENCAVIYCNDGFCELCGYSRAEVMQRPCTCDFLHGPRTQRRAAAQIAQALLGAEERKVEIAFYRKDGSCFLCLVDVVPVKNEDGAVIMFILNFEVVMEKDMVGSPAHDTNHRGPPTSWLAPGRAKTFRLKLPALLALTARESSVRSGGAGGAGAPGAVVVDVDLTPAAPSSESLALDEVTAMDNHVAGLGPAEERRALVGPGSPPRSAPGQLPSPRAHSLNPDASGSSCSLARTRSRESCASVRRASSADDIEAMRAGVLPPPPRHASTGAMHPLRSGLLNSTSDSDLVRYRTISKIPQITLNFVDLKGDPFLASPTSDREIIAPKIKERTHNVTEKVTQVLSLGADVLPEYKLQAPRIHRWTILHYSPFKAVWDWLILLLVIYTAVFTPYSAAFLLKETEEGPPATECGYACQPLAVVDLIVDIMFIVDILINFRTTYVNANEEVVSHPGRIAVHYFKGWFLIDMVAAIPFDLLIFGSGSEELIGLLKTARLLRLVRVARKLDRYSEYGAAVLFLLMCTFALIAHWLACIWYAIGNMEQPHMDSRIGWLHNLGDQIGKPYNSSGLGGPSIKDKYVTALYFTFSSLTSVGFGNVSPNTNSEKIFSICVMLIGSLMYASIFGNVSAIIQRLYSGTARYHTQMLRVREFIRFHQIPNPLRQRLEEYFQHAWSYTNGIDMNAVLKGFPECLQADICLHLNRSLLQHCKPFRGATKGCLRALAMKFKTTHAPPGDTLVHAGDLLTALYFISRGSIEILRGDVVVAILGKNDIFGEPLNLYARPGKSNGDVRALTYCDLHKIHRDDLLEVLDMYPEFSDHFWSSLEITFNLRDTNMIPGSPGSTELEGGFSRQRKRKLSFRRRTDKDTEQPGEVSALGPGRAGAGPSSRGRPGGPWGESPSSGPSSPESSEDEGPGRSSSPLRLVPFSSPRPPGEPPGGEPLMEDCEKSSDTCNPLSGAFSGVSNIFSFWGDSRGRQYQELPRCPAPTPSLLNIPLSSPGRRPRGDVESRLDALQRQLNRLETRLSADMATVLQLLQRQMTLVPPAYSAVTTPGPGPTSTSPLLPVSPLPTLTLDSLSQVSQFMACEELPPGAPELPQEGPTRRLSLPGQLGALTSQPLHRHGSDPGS
Cytochrome P450 2C9 (Homo sapiens), sequence (P11712 whole entry, looked up): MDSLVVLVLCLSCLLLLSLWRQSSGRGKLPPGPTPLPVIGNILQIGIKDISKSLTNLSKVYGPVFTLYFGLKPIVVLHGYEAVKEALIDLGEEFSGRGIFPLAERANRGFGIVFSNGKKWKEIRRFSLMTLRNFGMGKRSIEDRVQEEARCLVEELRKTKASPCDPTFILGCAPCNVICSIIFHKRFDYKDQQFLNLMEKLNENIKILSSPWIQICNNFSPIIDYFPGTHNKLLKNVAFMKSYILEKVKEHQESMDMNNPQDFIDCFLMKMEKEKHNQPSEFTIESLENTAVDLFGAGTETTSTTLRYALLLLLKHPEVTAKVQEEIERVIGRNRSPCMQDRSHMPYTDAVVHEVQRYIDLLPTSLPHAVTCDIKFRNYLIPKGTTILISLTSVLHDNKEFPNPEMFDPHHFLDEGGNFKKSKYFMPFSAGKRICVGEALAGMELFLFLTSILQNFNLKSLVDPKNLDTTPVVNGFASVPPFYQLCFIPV
Cytochrome P450 1A2 (Homo sapiens), sequence (P05177 whole entry, looked up): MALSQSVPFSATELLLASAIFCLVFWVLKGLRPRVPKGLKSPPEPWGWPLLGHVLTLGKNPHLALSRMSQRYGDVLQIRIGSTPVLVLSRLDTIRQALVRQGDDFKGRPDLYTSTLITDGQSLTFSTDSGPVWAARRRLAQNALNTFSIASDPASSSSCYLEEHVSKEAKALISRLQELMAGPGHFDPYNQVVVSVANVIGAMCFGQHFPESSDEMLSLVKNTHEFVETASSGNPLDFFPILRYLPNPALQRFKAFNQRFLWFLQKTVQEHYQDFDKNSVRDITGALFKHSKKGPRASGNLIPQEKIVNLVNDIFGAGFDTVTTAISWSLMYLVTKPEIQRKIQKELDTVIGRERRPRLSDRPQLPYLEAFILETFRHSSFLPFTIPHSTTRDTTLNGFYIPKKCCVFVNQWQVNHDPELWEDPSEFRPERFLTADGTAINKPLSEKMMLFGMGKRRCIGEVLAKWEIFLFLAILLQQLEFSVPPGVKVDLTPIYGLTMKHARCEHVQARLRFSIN
Cytochrome P450 2C19 (Homo sapiens), sequence (P33261 whole entry, looked up): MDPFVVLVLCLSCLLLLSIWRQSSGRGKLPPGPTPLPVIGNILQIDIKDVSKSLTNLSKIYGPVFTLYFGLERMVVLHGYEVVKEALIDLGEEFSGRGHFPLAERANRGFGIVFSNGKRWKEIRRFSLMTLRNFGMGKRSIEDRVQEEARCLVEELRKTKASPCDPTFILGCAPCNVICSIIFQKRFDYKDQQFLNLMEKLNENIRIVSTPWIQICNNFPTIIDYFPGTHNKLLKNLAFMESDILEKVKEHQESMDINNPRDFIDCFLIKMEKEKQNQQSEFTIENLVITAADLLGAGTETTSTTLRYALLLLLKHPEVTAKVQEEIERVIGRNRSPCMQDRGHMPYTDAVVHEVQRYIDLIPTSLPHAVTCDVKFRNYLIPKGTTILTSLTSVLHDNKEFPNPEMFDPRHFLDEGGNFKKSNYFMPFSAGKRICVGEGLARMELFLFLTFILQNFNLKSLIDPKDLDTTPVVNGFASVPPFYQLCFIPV

| Compound | Potency [1] | Potency [2] | Potency [3] | Potency [4] | Potency [5] | Potency [6] | activity change, negative = inhibition [3] |
| --- | --- | --- | --- | --- | --- | --- | --- |
| O=C1c2cccc(O)c2C(=O)c2c(O)cccc21 | inactive | 28.6 µM (active) and 38.9 µM (active) | 9.03 µM (active) and 6.45 µM (active) | inactive | inactive | – | – |
| CCCc1c(OCCCCc2nn[nH]n2)ccc(C(C)=O)c1O | inactive | – | 35.6 µM (active) and 30.9 µM (active) | inactive | – | 159 nM (active) and 246 nM (active) | – |
| O=C(Nc1ccc([N+](=O)[O-])cc1Cl)c1cc(Cl)ccc1O | inactive | – | 20 µM (active) | inactive | – | 25.2 µM (active) | -15.9% [at 23.6 µM] (inactive) |
| CCCCOCCOCCO | inactive | – | inactive | inactive | inactive | inactive | – |
| Cc1ccc(C(=O)c2cc(O)c(O)c([N+](=O)[O-])c2)cc1 | inactive | inactive | inactive | inactive | – | – | – |
| Nc1ncn([C@@H]2O[C@H](CO)[C@@H](O)[C@H]2O)c(=O)n1 | inactive | – | inactive | inactive | inactive | inactive | – |
| O=[N+]([O-])c1ccc2c(c1)Cc1ccccc1-2 | inactive | 22.4 µM (active) and 20 µM (active) | 2 µM (active) and 8.94 µM (active) | inactive | inactive | – | – |
| O=C(COc1ccc(Cl)cc1)N1CCN(Cc2ccc3c(c2)OCO3)CC1 | 1.59 µM (active) and 2.45 µM (active) | – | 28.3 µM (active) and 17.4 µM (active) | 19.5 µM (active) and 8.49 µM (active) | – | 28.3 µM (active) and 13.8 µM (active) | – |
| Brc1cc(Oc2cc(Br)c(Br)c(Br)c2Br)c(Br)c(Br)c1Br | inactive | 10.1 µM (active) and inactive | inactive | inactive | inactive | – | – |
| CCCCCCCCCCCO | inactive | 20.5 µM (active) and inactive | – | inactive | inactive | – | – |
| c1cc(N(CC2CO2)CC2CO2)ccc1OCC1CO1 (centres undefined) | 56.4 µM (active) | – | 63.3 µM (active) | inactive | inactive | 63.4 µM (active) and 39.9 µM (active) | – |
| Oc1ccc(O)cc1 | inactive | inactive | inactive | inactive | inactive | – | – |
| O=S(=O)(O)c1ccc(O)cc1 | inactive | – | inactive | inactive | inactive | inactive | – |
| O=C1OC2(c3cc(Br)c(O)c(Br)c3Oc3c2cc(Br)c(O)c3Br)c2c(Cl)c(Cl)c(Cl)c(Cl)c21 | 24.2 µM (active) | – | 12.6 µM (active) | inactive | 71.1 µM (active) and inactive | 10 µM (active) and 17.2 µM (active) | – |
| CCCCNS(=O)(=O)c1ccccc1 | inactive | – | inactive | inactive | inactive | 35.1 µM (active) and 35.6 µM (active) | – |
| COC(=O)Nc1nc2ccc(S(=O)c3ccccc3)cc2[nH]1 (centres undefined) | inactive | – | 28.2 µM (active) and 17.4 µM (active) | inactive | inactive | inactive | – |

| Compound | Potency [1] | Potency [2] | Potency [3] | Potency [4] | Potency [5] | Potency [6] | activity change, negative = inhibition [3] |
| --- | --- | --- | --- | --- | --- | --- | --- |
| COc1ccc(OC)c(C(O)CNC(=O)CN)c1 (centres undefined) | inactive | 20 µM (active) and 24.5 µM (active) | – | inactive | – | – | – |
| Cc1ccc2c(n1)Oc1ccc(C(C)C(=O)OCC(=O)N(C)C)cc1C2 (centres undefined) | 38.9 µM (active) | – | inactive | inactive | inactive | 21.9 µM (active) | – |
| CCCCCCCCCC(=O)OC | inactive | – | inactive | inactive | inactive | inactive | – |
| O=C(OCc1ccccc1)c1ccccc1O | inactive | – | 31.5 µM (active) and 28.3 µM (active) | inactive | inactive | 35.6 µM (active) | – |
| Nc1ccccc1N | 36.4 µM (active) and 7.31 µM (active) | 40.9 µM (active) and 17.8 µM (active) | 2.58 µM (active) and 13.8 µM (active) | inactive | – | – | – |
| CCC(C)OC(=O)c1ccc(O)cc1 (centres undefined) | 63.3 µM (active) | 35.8 µM (active) and 25.2 µM (active) | 20.1 µM (active) and 35.6 µM (active) | inactive | inactive | – | – |
| CCCCC/C=C/C=C/C=O | inactive and 35.6 µM (active) | – | inactive and 71 µM (active) | inactive | inactive and 39.9 µM (active) | 35.6 µM (active) | – |
| CC(C)Oc1ccc2c(=O)c(-c3ccccc3)coc2c1 | inactive | – | 12.3 µM (active) and 6.45 µM (active) | inactive | inactive | 17.4 µM (active) and 27.5 µM (active) | – |
| O=C=Nc1ccc(Cc2ccc(N=C=O)cc2)cc1 | inactive | – | inactive | inactive | – | 6.98 µM (active) | – |
| Cn1cnc([N+](=O)[O-])c1Sc1ncnc2nc[nH]c12 | 44.5 µM (active) and inactive | – | inactive | inactive | inactive | inactive | – |
| COc1cc([C@@H]2c3cc4c(cc3[C@H](O)[C@H]3COC(=O)[C@H]23)OCO4)cc(OC)c1OC | inactive | – | 35.6 µM (active) | inactive | – | 2.83 µM (active) and 2.19 µM (active) | – |
| O=CCc1ccccc1 | inactive | – | 39.9 µM (active) | inactive | inactive | 25 µM (active) and 5.03 µM (active) | – |
| C=C(C)C(=O)OCCOC(=O)C(=C)C | inactive | – | inactive and 35.6 µM (active) | inactive | inactive | inactive | – |
| O=c1oc(=O)c2cc3c(=O)oc(=O)c3cc12 | inactive | – | inactive | inactive | – | inactive | – |
| Nc1ccc(Cl)cc1Cl | inactive | – | 31.4 µM (active) and 39.9 µM (active) | inactive | – | inactive | – |
| CC(C)=CCCC(C)CCO (centres undefined) | inactive | inactive and 50.2 µM (active) | – | inactive | inactive and 39.9 µM (active) | inactive | – |
